# Assay results: PubChem BioAssay (NCI)
# About 83,000 compounds went through this panel and 20% of them were active in at least one assay; those are over-represented in the sample as a whole.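 Testing used 96-well plates and a 48-hour single-concentration exposure. Example: -40 means 40% of the starting cells died.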 Values without a mark were called inactive. The source made the active and inactive calls. How the source made its calls: active means growth percent below 10; inactive means the rest.
# Key:
# Assay in all cases: NCI-60 one-dose screen, 48 h (100 = growth as untreated, 0 = no growth, -100 = all killed)
# Conditions in all cases: 10 µM unless noted
# SR leukemia = tested on: SR leukemia
# RPMI-8226 leukemia = tested on: RPMI-8226 leukemia
# OVCAR-5 ovarian = tested on: OVCAR-5 ovarian
# OVCAR-4 ovarian = tested on: OVCAR-4 ovarian
# IGROV1 ovarian = tested on: IGROV1 ovarian
# OVCAR-3 ovarian = tested on: OVCAR-3 ovarian
# HS 578T breast = tested on: HS 578T breast
# NCI/ADR-RES ovarian = tested on: NCI/ADR-RES ovarian
# T-47D breast = tested on: T-47D breast
# BT-549 breast = tested on: BT-549 breast
# MDA-MB-435 melanoma = tested on: MDA-MB-435 melanoma
# SW-620 colon = tested on: SW-620 colon
# MCF7 breast = tested on: MCF7 breast
# HCT-116 colon = tested on: HCT-116 colon
# HCC-2998 colon = tested on: HCC-2998 colon
# KM12 colon = tested on: KM12 colon
# SK-OV-3 ovarian = tested on: SK-OV-3 ovarian
# OVCAR-8 ovarian = tested on: OVCAR-8 ovarian
SMILES,growth (SR leukemia),growth (RPMI-8226 leukemia),growth (OVCAR-5 ovarian),growth (OVCAR-4 ovarian),growth (IGROV1 ovarian),growth (OVCAR-3 ovarian),growth (HS 578T breast),growth (NCI/ADR-RES ovarian),growth (T-47D breast),growth (BT-549 breast),growth (MDA-MB-435 melanoma),growth (SW-620 colon),growth (MCF7 breast),growth (HCT-116 colon),growth (HCC-2998 colon),growth (KM12 colon),growth (SK-OV-3 ovarian),growth (OVCAR-8 ovarian) [%]
CCC1=CC2CN(C1)Cc1c([nH]c3ccccc13)[C@@](C(=O)OC)(c1cc3c(cc1OC)N(C)[C@H]1[C@@](O)(C(=O)OC)[C@H](OC(C)=O)[C@]4(CC)C=CCN5CC[C@]31[C@@H]54)C2 (stereo not given in full),6.9% (active),31.4%,15.6%,29.6%,35.7%,-29.6% (active),29.1%,-16.1% (active),76.1%,-27.2% (active),2.28% (active),29.1%,8.05% (active),-9.83% (active),-36% (active),0.29% (active),,
Cc1ccc([C@H]2c3[nH]c4ccccc4c3C[C@H]3C(=O)N(CCCCCCC(=O)NO)CC(=O)N23)cc1,10.6%,3.03% (active),44.7%,59.2%,57.3%,47%,52.5%,94.5%,19.5%,68%,38.3%,36.5%,35.5%,15.8%,,48.2%,63.3%,
Nc1nc(NC2CC2)cc(-c2cccc(Cl)c2Cl)n1,14.3%,74.2%,87.1%,73.4%,65.6%,36.8%,64.7%,25%,,54.7%,-12.2% (active),21.5%,20.3%,42.2%,55.8%,47.8%,64.7%,
CC(=O)c1ccc(N2C(=O)c3ccc(Oc4ccccc4)cc3C2=O)cc1,119%,101%,103%,108%,108%,107%,115%,105%,106%,98.8%,96.3%,98.8%,101%,104%,99.4%,95.6%,108%,
CC1(C)CC(=O)c2cc3c(N)c(C(=O)Nc4ccc(Cl)cc4)sc3nc2C1,113%,103%,,,111%,111%,109%,114%,96.2%,125%,109%,109%,103%,108%,116%,117%,106%,111
CCN(CC)CCCCCCCCNc1c2ccc(Cl)cc2nc2ccc(OC)cc12,-63.6% (active),-43.8% (active),-24% (active),-49.8% (active),-9.45% (active),-38.3% (active),,-29.8% (active),-37.9% (active),-82.6% (active),-81.9% (active),-31.9% (active),-75.1% (active),-63.8% (active),,-49.5% (active),,
COc1cc(C2CC(c3ccccc3)=NN2C=O)ccc1Oc1ccnc2cc(Cl)ccc12 (stereo not given),50.4%,32.1%,84.2%,,80.1%,69.9%,76.2%,22.9%,33.6%,46%,36%,87.9%,50.5%,54.7%,87.4%,49.9%,86.6%,
CCOC(=O)C(CCCCC(NC(C)=O)(C(=O)OCC)C(=O)OCC)(NC(C)=O)C(=O)OCC,99.8%,103%,103%,107%,106%,107%,104%,98.4%,89.4%,107%,104%,104%,98.3%,105%,109%,100%,96.9%,
CC(=O)Oc1ccccc1C(=O)Nc1ncc([N+](=O)[O-])s1,13.1%,7.09% (active),,55.2%,26.2%,5.56% (active),15.6%,20.6%,61.7%,-29.4% (active),24.2%,26.7%,49.7%,3.62% (active),23.3%,24.7%,85.5%,
COc1cccc(N2CCN(c3ncnc4cc[nH]c34)CC2)c1,39.4%,35.4%,,,85.4%,70.9%,92.5%,,20.4%,42.9%,42.6%,90.6%,46.7%,35.8%,62.7%,71.8%,86.5%,40.3
CC1(C)CN(CCNc2nccc(-c3c(-c4cccc(O)c4)nc4sccn34)n2)S(=O)(=O)N1,17.5%,96.1%,94.1%,70.9%,38.5%,77.5%,71.6%,111%,75.6%,80.9%,19.9%,87.6%,70%,28%,93.4%,76.4%,44.7%,
N/C(=N\O)c1ncc(-c2ccc(C(F)(F)F)cc2)c(NC2CCCCCC2)n1,-48.8% [100 µM] (active),-35.7% [100 µM] (active),-76.5% [100 µM] (active),-6.06% [100 µM] (active),-77.2% [100 µM] (active),-95% [100 µM] (active),-43.3% [100 µM] (active),-61.8% [100 µM] (active),-57.3% [100 µM] (active),-93.2% [100 µM] (active),-84.2% [100 µM] (active),-67.4% [100 µM] (active),-92.8% [100 µM] (active),-95.8% [100 µM] (active),-95.6% [100 µM] (active),-90.1% [100 µM] (active),-17.8% [100 µM] (active),
CN1CCC2(CC1)N=C(SCC(=O)Nc1cnc3ccccc3c1)C(c1ccc(Br)cc1)=N2,-27% (active),-7.88% (active),67.7%,65.8%,16.2%,35.4%,24%,29.6%,10.5%,59.4%,1.84% (active),-6.58% (active),-42.7% (active),-90.7% (active),-51.3% (active),41.6%,54.9%,
Cc1ccc(Nc2cccc3ccccc23)cc1,62.1%,76.5%,93.2%,,73.2%,89.1%,83.4%,78.1%,65.1%,103%,29.7%,77.7%,38.4%,80.7%,88.1%,59.4%,101%,
CS(=O)(=O)c1ccc(C(=O)N/N=C/c2ccccc2Cl)cc1,92.5%,115%,109%,95.9%,107%,103%,98.1%,106%,,92.7%,106%,97.3%,93.3%,94.3%,95.8%,100%,88.3%,
COc1ccc(-c2cc(-c3ccc(OC)cc3)c3sc(=O)[nH]c3n2)cc1,98.1%,85.3%,101%,95.6%,84.4%,101%,67.7%,92.2%,78.6%,92.9%,107%,95.9%,87.4%,96.8%,,93.9%,92.8%,
COC(=O)[C@H](Cc1cn(C)cn1)NC(=O)[C@H](CC(C)C)NC(=O)Nc1cc(C(F)(F)F)cc(C(F)(F)F)c1,-46.5% [100 µM] (active),-53.4% [100 µM] (active),-98.6% [100 µM] (active),-97% [100 µM] (active),-89.2% [100 µM] (active),-98.8% [100 µM] (active),-17.3% [100 µM] (active),-67.3% [100 µM] (active),-64.9% [100 µM] (active),-95.6% [100 µM] (active),-97.1% [100 µM] (active),-43.6% [100 µM] (active),-86.5% [100 µM] (active),-98% [100 µM] (active),-90.3% [100 µM] (active),-95.4% [100 µM] (active),-100% [100 µM] (active),
